Drawing on PubChem BioAssay (EPA / NIEHS), this text covers outcome and AC50 for 53 compounds.

Structures are written as SMILES. “And” between values parts separate entries of the source, which are not always exact repeats. Equal values may be shown once. Results filed as inconclusive are left out. The source made the active and inactive calls. How the source made its calls, unless noted: active means hit-call score of the fitted dose curve at least 0.9, where 1 is the maximum; inactive means score below 0.9.

Assay [1] is described as follows: Tanguay_ZF_120hpf_TR_legacy: (Legacy) Oregon State University Tanguay Lab 120 Hour Post-fertilization zebrafish Assay for Touch Response (AID 2283667; active means hit-call score of the fitted dose curve at least 0.9, where 1 is the maximum). Put shortly:
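Binary touch-response endpoint in larvae at 120 hpf after static waterborne exposure from embryo stage (28°C, 0.64% DMSO vehicle, 5 uM trimethyltin chloride as positive control); embryos dead at 24 or 120 hpf excluded; fitted as gain versus DMSO.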

The nature of assay [2]: CCTE_Padilla_ZF_144hpf_TERATOSCORE: (Legacy) CCTE's 144 Hour Post-fertilization zebrafish Assay Teratoscore, Padilla Lab (AID 2283679).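 On AC50: zebrafish embryos with chorions exposed by immersion from 6-8 hpf to 5 dpf with daily renewal; teratogenicity score from eye scoring of death hatching and malformations at 144 hpf; higher score means more developmental defects relative to DMSO baseline.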 Put shortly: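 Larvae scored by eye at 144 hpf for death, hatching and malformations after a day in clean Hanks'. Before that, daily-renewed exposure at 80 uM (0.4% DMSO, 26C) from roughly 6-8 hpf through 5 dpf, 4 embryos per chemical.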

Assay [3] is described as follows: STM_H9_OrnithineISnorm_perc: Stemina devTOX quickPredict H9 human embryonic stem cell (hESC)-based Assay for Ornithine (ORN) Metabolite Biomarker, Normalized (AID 2283712).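 Further: ornithine released into spent medium during last day measured by mass spectrometry.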 Put shortly: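 Metabolite endpoint from spent media of pluripotent H9 cells treated 72 h with daily re-feeding; ornithine measured by UPLC-HRMS against its 13C spike-in and referenced to the median 0.1% DMSO vehicle response.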

Assay [4] in a line: STM_H9_CystineISnorm_perc: Stemina devTOX quickPredict H9 human embryonic stem cell (hESC)-based Assay for Cystine (CYSS) Metabolite Biomarker, Normalized (AID 2283713). Put shortly:
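Normalized cystine level in conditioned medium from the final 24h of a 72h treatment of pluripotent H9 cells (daily media and compound renewal). Quantified by UPLC-HRMS with C13-labeled internal standard; scaled to median of 0.1% DMSO vehicle wells.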

The nature of assay [5]: CEETOX_H295R_MTT_cell_viability: Viability Assessment in the CeeTox HT-H295R MTT Assay (AID 2283718).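 On AC50: curve fitted both ways so AC50 may mark viability loss or gain.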 Put shortly: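 MTT reduction (0.5 mg/ml, 4 h at 37 C; absorbance at 570 and 650 nm) gave viability as background-corrected percent change versus controls. H295R cells had 48 h forskolin (10 uM) prestimulation, then 48 h chemical exposure at 0.1% DMSO.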

What is called AC50 is the midpoint of the concentration-response curve, whichever way the signal moves.

Turning to `CC(C)c1cccc(C(C)C)c1NC(=O)NS(=O)(=O)c1cc(C(C)(C)O)co1`, the outcome in assay [1] and in assay [2] was inactive.
On to `COc1ccc(OC(F)(F)F)cc1CN[C@H]1CCCN[C@H]1c1ccccc1`, for which, in assay [1], the result was inactive. Moreover, the AC50 in assay [2] is 56.5 µM (active).
On to `CN(C)CCCN(C)CCCN(C)C`, for which, in assay [1], the compound was called inactive.
On the same count and under the same terms, with `CO[C@@H]1COCC[C@@H]1N[C@@H]1CC[C@@](C(=O)N2CCc3ncc(C(F)(F)F)cc3C2)(C(C)C)C1` the entry was “inactive”.
Regarding `OCC(CO)n1cnc(-c2ccc(F)cc2)c1-c1ccnc(Oc2ccccc2)n1`, the result in assay [1] was inactive.
In the case of `CCCCCCCC(=O)OC`, the call in assay [1] was inactive.
Regarding `C=CCCCCCCCCCCCC`, the compound was classed as inactive in assay [1] and in assay [2].
As for `Cn1cnc2c1c(=O)[nH]c(=O)n2C`, the result in assay [1] was inactive.
In the case of `CC(N)=O`, the compound was classed as inactive in assay [1] and in assay [2].
On to `CCCCOC(=O)CCCCC(=O)OCCCC`, for which the call in assay [1] was inactive. The AC50 in assay [2] is 15.9 µM (active).
Consider `O=C(O)CC(O)(CC(=O)O)C(=O)O`, for which the call in assay [1] was inactive.
`O=C1CCCCC1`: the compound was classed as inactive in assay [1] and in assay [2].
For the compound `CS(=O)(=O)c1ccc([C@@H](C[C@H]2CCC(=O)C2)C(=O)Nc2cnccn2)cc1Cl`, the compound was classed as inactive in assay [1] and in assay [2].
For `COC(=O)CCC(=O)OC`, the compound was classed as inactive in assay [1].
On to `COC(=O)CCCC(=O)OC`, for which, in assay [1], the compound was called inactive. The AC50 in assay [2] is 62.7 µM (active).
Take `C#CC(O)C(CC)CCCC` (stereo not drawn): the result in assay [1] was inactive. In assay [2], the AC50 is 21.2 µM (active).
Take `CCCCC(CC)COC(=O)CCCCCCCC(=O)OCC(CC)CCCC` (stereo not drawn): the compound was classed as inactive in assay [1].
Consider `CC(=O)O`, for which the call in assay [1] and in assay [2] was inactive.
Take `O=C(NS(=O)(=O)/C=C/c1cccs1)c1ccc(F)cc1Br`: the call in assay [1] and in assay [2] was inactive.
With `NC=O`, the outcome in assay [1] and in assay [2] was inactive.
For `CC(=O)OC1CC(C)OC(C)O1` (stereo not drawn), the compound was called inactive in assay [1].
In the case of `CCCCCCC(C=O)=Cc1ccccc1`, in assay [1], the result was inactive. Moreover, the AC50 in assay [2] was 13.9 µM (active).
`CC(C)c1cccc(C(C)C)c1`: the compound was called inactive in assay [1].
`O=[Si]=O`: the outcome in assay [1] and in assay [2] was inactive.
As to `OCC(O)CO`, in assay [1], the compound was called inactive.
`NC1CCCCC1`: in assay [1], the call was inactive.
In the case of `N[C@@H](Cc1c[nH]c2ccccc12)C(=O)O`, the call in assay [1], in assay [2], in assay [3] and in assay [4] was inactive.
As to `CCCCC(CC)COP(=O)(OCC(CC)CCCC)OCC(CC)CCCC` (stereo not drawn), the call in assay [1], in assay [3] and in assay [4] was inactive.
For `CC(=O)O[C@]1(C(C)=O)CC[C@H]2[C@@H]3C=C(Cl)C4=CC(=O)[C@@H]5C[C@@H]5[C@]4(C)[C@H]3CC[C@@]21C`, the result in assay [1] and in assay [5] was inactive. Also, in assay [2], the AC50 was 15.2 µM (active).
Regarding `CC(C)(O)c1ccc(CNC(=O)c2cccnc2Oc2ccc(F)cc2)cc1`, the compound was called inactive in assay [1], in assay [2] and in assay [5].
Regarding `CC(COCC(C)OC(=O)c1ccccc1)OC(=O)c1ccccc1` (stereo not drawn), the result in assay [1], in assay [3], in assay [4] and in assay [5] was inactive. For the same compound, the AC50 in assay [2] was 7.06 µM (active) and 4.45 µM (active).
Consider `O=C(Oc1ccccc1)c1cccc(C(=O)Oc2ccccc2)c1`, for which the compound was called inactive in assay [1], in assay [3], in assay [4] and in assay [5]. The AC50 in assay [2] was 9.15 µM (active).
Regarding `C=CCc1ccc(OC)c(OC)c1`, in assay [5], the AC50 was 0.102 µM (active).
As for `CC(=O)[C@@]1(O)CC[C@H]2[C@@H]3CCC4=CC(=O)CC[C@]4(C)[C@H]3CC[C@@]21C`, the outcome in assay [1] and in assay [5] was inactive. Further, the half-maximal activity concentration (AC50) in assay [2] is 36.1 µM (active); in assay [3], 62 µM (active); in assay [4], 80 µM (active).
As for `CCCC[C@H]1CN(CC2CCOCC2)C(=O)OC12CCN(C1(C)CCN(C(=O)c3c(C)ncnc3C)CC1)CC2`, the call in assay [1], in assay [2], in assay [3] and in assay [4] was inactive.
Turning to `CCCCc1nc2cccnc2n1Cc1ccc(-c2ccccc2-c2nnn[nH]2)cc1`, the compound was called inactive in assay [2] and in assay [5].
`O=C(O)CN(CC(=O)O)CC(=O)O`: the outcome in assay [1], in assay [2], in assay [3] and in assay [5] was inactive. The AC50 in assay [4] is 14.8 µM (active).
Regarding `CCc1nc(N)nc(N)c1-c1ccc(Cl)cc1`, the figures for the AC50 in assay [2], in assay [3] and in assay [4] were 64.5 µM (active), 30.7 µM (active) and 30.6 µM (active), respectively.
`CC(=O)CC(c1ccccc1)c1c(O)c2ccccc2oc1=O` (stereo not drawn): the compound was classed as inactive in assay [1], in assay [3] and in assay [4]. In addition, in assay [2], the AC50 was 39.6 µM (active).
For the compound `Cc1ccc(-c2cc(C(F)(F)F)nn2-c2ccc(S(N)(=O)=O)cc2)cc1`, the compound was classed as inactive in assay [1], in assay [3] and in assay [4]. Also, the AC50 in assay [2] is 8.82 µM (active).
As for `O=C1NC(=O)C(c2ccccc2)(c2ccccc2)N1`, the call in assay [1], in assay [3] and in assay [4] was inactive.
As to `CCN(CC)CCOc1ccc(C(=C(Cl)c2ccccc2)c2ccccc2)cc1`, the AC50 was 1.56 µM (active) in assay [2], 6.22 µM (active) in assay [3] and 1.17 µM (active) in assay [4]. For the same compound, the call in assay [5] was inactive.
Regarding `Nc1nc(Cl)nc2c1ncn2[C@H]1C[C@H](O)[C@@H](CO)O1`, in assay [1], the compound was called inactive. Further, the figures for the AC50 in assay [3], in assay [4] and in assay [5] were 0.35 µM (active), 0.348 µM (active) and 0.109 µM (active), respectively.
Consider `O=C(O)c1cccnc1`, for which the call in assay [2], in assay [3] and in assay [4] was inactive.
For `CC(C)OC(=O)C(C)(C)Oc1ccc(C(=O)c2ccc(Cl)cc2)cc1`, the call in assay [1], in assay [3] and in assay [4] was inactive. Also, the AC50 in assay [2] was 1.78 µM (active).
Regarding `Cc1cn([C@H]2C=C[C@@H](CO)O2)c(=O)[nH]c1=O`, the compound was called inactive in assay [1], in assay [3] and in assay [4].
Turning to `NCCOCCOCCN`, the compound was called inactive in assay [2].
Consider `CCc1cc(C2=C(C(=O)O)N(c3ccccc3C(F)(F)F)S(=O)(=O)c3ccccc32)cc2c1OCO2`, for which the compound was classed as inactive in assay [1], in assay [2], in assay [3] and in assay [4].
With `CC(=O)S[C@H](C(=O)N[C@H]1Cc2ccccc2[C@H]2CCC[C@@H](C(=O)O)N2C1=O)C(C)C`, the call in assay [1], in assay [3] and in assay [4] was inactive.
As to `COc1ccc(C(=O)Nc2nc3ccccc3c(NCc3ccccc3)c2C#N)cc1`, the compound was called inactive in assay [1]. Further, the AC50 in assay [5] was 0.909 µM (active).
For `CN(C)C(=O)NC1(c2ccccc2)CCN(CCC[C@]2(c3ccc(Cl)c(Cl)c3)CCCN(C(=O)c3ccccc3)C2)CC1`, the result in assay [1] and in assay [5] was inactive.
Take `CCCCCCCCCCCCCCCCO`: the call in assay [1], in assay [3] and in assay [4] was inactive.
Turning to `CC(C)COC(=O)CCCCC(=O)OCC(C)C`, the AC50 in assay [2] was 32.4 µM (active).
